Hits are enriched below; roughly 4.2% of the tested compounds scored in any of these assays.
hcDAF12 agonist: activators of H. contortus DAF-12 nuclear receptor | AID 652067 | actives 1.4% (n = 370,000) | activation, % at 6.8 µM | HEK293 hcDAF-12 lit1-tk-luc reporter, luminescence; 0% DMSO, 100% Δ7-dafachronic acid;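 active means activation above the mean of all tested compounds plus 3 SD, cut at about 5.5% in these data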
ssDAF12 agonist: S. stercoralis DAF-12 activation, primary screen; HEK293 ssDAF-12/GRIP1 lit1-tk-luc reporter, luminescence; % of 3 µM dafachronic acid response; activation, % at 6.8 µM; actives 1% (n = 370,000); AID 652126;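 active means activation above the mean over all tested compounds plus 3 SD, cut at about 0.9% in these data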
DAX1 StAR inh: blocks DAX1 repression of SF-1 activated StAR promoter. HEK293T StAR-luciferase reporter, SF-1/DAX-1 repression relief. inhibition, % at 6.8 µM. actives 1.1% (n = 370,000);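 active means inhibition above the mean over all tested compounds plus 3 SD, cut at about 3.6% in these data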;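 further: higher inhibition means more luminescence from relief of DAX-1 repression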
hgDAF12 agonist: activates the H. glycines DAF-12 receptor ligand-binding domain. HEK293 GAL4-hgDAF12 UAS-luciferase reporter, agonist luminescence; normalized to butyrate control. activation, % at 6.8 µM. actives 1.8% (n = 370,000). AID 687014;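 active means activation above a cutoff set at the mean of all screened compounds plus 3 SD, cut at about 10% in these data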
Wnt bcat act: activates Wnt/beta-catenin signaling in a reporter cell assay; actives 1.2% (n = 300,000); activator, plate reader; activation, % at 9.35 µM; in the data active means activation above about 30%, passing the limit was not always enough; inconclusive means no clear call, values can overlap the other calls
esBAF inh: blocks esBAF chromatin remodeling in mouse ES cells; Bmi1-luciferase knock-in reporter, 24 h; 100% = twice the neutral-well signal; reporter increase, % at 12.5 µM; actives 2% (n = 350,000); in the data active means activation above about 40%; inconclusive means no clear call, values can overlap the other calls;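 further: a rise in the Bmi1 reporter signal indicates esBAF inhibition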
DAX1 conf: NR0B1 (human) inhibition, confirmation. shares compounds with DAX1 StAR inh. HEK293T StAR-promoter luciferase reporter, SF-1/DAX-1 repression. inhibition, % at 6.8 µM. actives 87% (n = 2,400). AID 652134;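 active means inhibition above the average of every tested compound plus 3 SD, cut at about 3.8% in these data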;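 further: active compounds raise luminescence by relieving repression of the StAR reporter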
Target sequence (P51843 whole entry, looked up): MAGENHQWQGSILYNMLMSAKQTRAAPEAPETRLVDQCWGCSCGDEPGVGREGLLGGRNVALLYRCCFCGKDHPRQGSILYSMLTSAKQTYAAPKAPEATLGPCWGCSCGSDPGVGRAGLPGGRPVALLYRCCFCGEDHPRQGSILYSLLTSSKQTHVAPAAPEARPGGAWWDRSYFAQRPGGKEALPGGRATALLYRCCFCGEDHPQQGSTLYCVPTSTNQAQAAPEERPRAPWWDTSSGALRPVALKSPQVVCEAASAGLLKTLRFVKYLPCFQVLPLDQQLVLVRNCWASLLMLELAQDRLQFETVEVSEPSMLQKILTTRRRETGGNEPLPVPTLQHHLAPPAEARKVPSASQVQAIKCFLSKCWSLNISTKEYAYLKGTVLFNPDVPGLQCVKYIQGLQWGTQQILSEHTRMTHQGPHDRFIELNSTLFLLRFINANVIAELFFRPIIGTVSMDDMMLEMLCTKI
SF1 AF2mut Luc: nonselective inhibitor or artifact in SF-1 mutant DAX1 counter-screen; HEK293 StAR-luciferase, SF-1 AF2 mutant, luminescence; AID 652136; inhibition, % at 6.8 µM; actives 78% (n = 2,400); shares compounds with DAX1 StAR inh;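 active means inhibition above the mean of all tested compounds plus 3 SD, cut at about 3% in these data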
Hits are given with their value; - = inactive; ? = inconclusive; . = no result given.

SMILES | hcDAF12 agonist | ssDAF12 agonist | DAX1 StAR inh | hgDAF12 agonist | Wnt bcat act | esBAF inh | DAX1 conf | SF1 AF2mut Luc
CCCC(=O)Nc1c(C(=O)OCC)[nH]c2ccccc12 | - | - | - | - | - | - | . | .
Cc1[nH]n(-c2ccccc2)c(=O)c1N=Nc1ccc(F)cc1 | - | - | - | - | - | - | . | .
Cc1ccc(S(=O)(=O)N(C)c2ccc(C(=O)Nc3ccccn3)cc2)cc1 | - | - | - | - | - | - | . | .
CN(C)CCNC(=S)Nc1ccc(-c2nc3ccccc3[nH]2)cc1 | - | - | 5.0 | 13 | - | - | 12 | 8.7
Cc1ccccc1NC(=O)Nc1ccc2c(c1)CCC2 | - | - | 5.0 | - | - | 72 | 11 | 5.5
Cc1nonc1NC(=O)CSc1nc2cc(Cl)ccc2c2c1CCCC2 | . | . | . | . | - | . | . | .
Cc1ccc(Cc2c(-c3ccc(C)cc3)nc3ccc(Br)cn23)cc1 | - | - | - | - | - | ? | . | .
CN(C)CCN(C(=O)c1ccc2c(c1)CCCC2)c1nc2cc3c(cc2s1)OCCO3 | 6.1 | - | 6.0 | - | - | - | 4.4 | -
O=C(NC(=S)Nc1ccc(N2CCCCC2)cc1)c1ccc2c(c1)OCCO2 | - | - | - | - | - | . | . | .
CC(=Nc1ccccc1)C1=C(O)C(Cc2cccc(F)c2)NC1=O (configuration not stated) | - | - | 6.0 | - | - | - | 25 | -
CSc1ccccc1OCc1cc(C(=O)N2CCSCC2)no1 | - | - | 5.3 | 12 | - | 69 | 5.4 | 3.4
CSC(=S)N/N=C/c1ccc(N(C)C)cc1 | - | - | - | - | - | . | . | .
N/C(=N\OC(=O)c1ccccc1)c1ccn[nH]1 | - | - | 11.7 | - | 48.5 | - | 8.2 | 4.9
CCN(CC)c1ccc(S(=O)(=O)N2CCOCC2)cc1NC(=O)COC(=O)c1cccnc1SC | - | - | 5.3 | - | - | . | - | -
CCCCNc1ccc2c(c1)C1CC2CCN1C(=O)OCc1ccccc1 (configuration not stated) | - | - | 7.0 | - | - | 100 | 8.3 | -
O=c1oc(Nc2cccc(Cl)c2)nc2ccccc12 | - | - | 5.4 | - | - | . | 10.4 | 4.8
N#C[C@H]1[C@@H](c2ccccc2)[C@@H](CO)N1S(=O)(=O)c1ccc(F)cc1 | . | . | . | . | . | - | . | .
COc1ccccc1OCC(=O)NNC(=O)CSC(=S)N1CCCC1 | - | - | 5.1 | - | - | - | - | -
COc1cc(Cl)cc(/C=C/c2ccc3cccc(O)c3n2)c1OC | - | - | - | - | - | - | . | .
COc1ccc(S(=O)(=O)N(C)C[C@@H]2OCCCC[C@H](C)Oc3ccc(NC(=O)Nc4c(C)noc4C)cc3C(=O)N([C@@H](C)CO)C[C@@H]2C)cc1 | . | . | . | . | . | - | . | .
Cc1[nH]c2ccc(C(=O)N3CCCC3)cc2c1C | - | - | - | - | - | - | . | .
O=C(NCCc1ccccn1)c1ccc2nc(Cc3ccccc3F)oc2c1 | - | - | 7.0 | - | - | 72.0 | 6.9 | 5.2
O=C(NNC(=S)Nc1ccccc1)c1cccnc1 | - | - | 5.1 | - | - | . | 3.6 | 5.6
CSc1ccccc1OCc1cc(C(=O)N(C)Cc2ccc3nsnc3c2)no1 | - | - | 5.3 | 11 | 35 | - | 6.5 | 3.1
O=C(CNC(=O)c1cn2ccccc2n1)Nc1ccc(F)c(F)c1 | - | - | 6.2 | - | 34.5 | . | 8.5 | 5.7
SMILES | hcDAF12 agonist | ssDAF12 agonist | DAX1 StAR inh | hgDAF12 agonist | Wnt bcat act | esBAF inh | DAX1 conf | SF1 AF2mut Luc
C[C@@H]1CN([C@@H](C)CO)C(=O)Cc2cc(NC(=O)NC3CCCCC3)ccc2O[C@H]1CN(C)Cc1ccc(C(F)(F)F)cc1 | . | . | . | . | . | - | . | .
Cc1ccc(C)c(OCc2cc(C(=O)N3CCOCC3)no2)c1 | - | - | 5.7 | - | - | 50 | 5.3 | 4.7
O=C(C[C@@H]1C[C@@H]2c3cc(NC(=O)Nc4ccccc4F)ccc3O[C@@H]2[C@@H](CO)O1)NC1CCCCC1 | . | . | . | . | . | - | . | .
O=C(C[C@@H]1C[C@@H]2c3cc(NC(=O)NC4CCCC4)ccc3O[C@@H]2[C@H](CO)O1)NCc1ccccc1F | . | . | . | . | . | - | . | .
O=C(C[C@H]1CC[C@@H](NC(=O)C2CCC2)[C@H](CO)O1)NC1CCC1 | . | . | . | . | . | - | . | .
CCCNC(=O)[C@H]1[C@H](CO)[C@H]2Cn3c(cccc3=O)[C@H]2N1C(=O)C1CCCC1 | . | . | . | . | . | - | . | .
Cc1ccccc1NC(=O)CNC(=O)c1ccc(C(F)(F)F)cc1 | - | - | - | - | - | . | . | .
O=C(CSc1nnc(-c2ccccn2)o1)Nc1ccccc1F | - | - | 14 | 12 | 37 | - | 15 | 6.3
Cc1cc(C)n(-c2ccc(C(=O)Nc3ccccn3)cc2)n1 | - | - | 4.7 | 12 | . | - | 11 | 5.4
CCc1nnc(NC(=O)C2COc3ccccc3O2)s1 (configuration not stated) | - | - | 4.5 | - | . | . | 6.3 | 4.0
Brc1ccccc1-c1nc2c3ccccc3ncn2n1 | 6.0 | - | 4.6 | 10.9 | 39.3 | 49.3 | 9.0 | 6.4
O=C(NCC[C@@H]1CC[C@@H](NC(=O)C2CCCCC2)[C@H](CO)O1)c1ccc(F)cc1 | . | . | . | . | . | - | . | .
CCCCc1nnc(NC(=O)C2=COCCO2)s1 | - | 1.0 | 7.3 | - | - | - | 7.3 | 5.6
C[C@H](CO)N1C[C@H](C)[C@@H](CN(C)C(=O)Nc2ccccc2)OCCCC[C@H](C)Oc2ccc(NC(=O)c3ccccc3)cc2C1=O | . | . | . | . | . | - | . | .
O=C(CCNC(=O)c1ccc(Cl)cc1)Nc1ccc(S(=O)(=O)N2CCOCC2)cc1 | - | - | - | - | - | - | . | .
CN(C)S(=O)(=O)c1cccc(NC(=O)c2ccc(S(=O)(=O)N3CCCCC3)cc2)c1 | - | - | - | - | - | - | . | .
S=C(NCCc1ccccc1)Nc1ncccn1 | - | - | 5.5 | - | - | - | 3.9 | -
COC(=O)c1ccccc1NC(=O)c1ccccc1OC | - | - | - | - | - | - | . | .
Cn1cc(CCNC(=O)c2ccc3nc(Cc4ccccc4F)oc3c2)cn1 | - | - | 5.0 | 11.9 | 32.8 | 75.3 | 7.1 | 5.8
Cc1cccc(N(C)S(=O)(=O)c2ccc(-c3cnc(C4CC4)o3)cc2)c1 | - | - | 7.6 | - | - | - | 15 | -
CC(C)(C)c1ccc(-c2nnc(SCC(=O)NCC3CCCO3)n2N)cc1 (configuration not stated) | - | - | 6.5 | - | - | - | - | -

Compound activity from PubChem BioAssay.
